{"source": "PubChem BioAssay (EPA / NIEHS)", "key": {"[1]": {"test": "VALA_TUBHUV_Agonist_CellCount: Viability Assessment in the VALA Sciences human Umbilical Vein Endothelial Tubule Formation (TUBHUV) Agonism Assay (AID 2284309)", "summary_of_the_method": "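HUVEC co-cultured 1:3 with HDF for 3 days in 10 ng/ml VEGF, then compounds added in VEGF medium for a further 3 days (72 h). Nuclear-stain/CD31 imaging cell count. Positive-direction fit versus 0.1% DMSO vehicle.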"}, "[2]": {"test": "VALA_TUBIPS_Agonist_TubuleLength: VALA Sciences human iPS-derived Endothelial Tubule Formation (TUBIPS) Agonism Assay (AID 2284311)", "summary_of_the_method": "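Human iPS-derived endothelial cells were exposed to compound for 72 h. Tubule formation was imaged by high-content fluorescence and scored as gain of signal relative to DMSO vehicle (agonist mode).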"}, "[3]": {"test": "VALA_TUBIPS_Antagonist_TubuleLength: VALA Sciences human iPS-derived Endothelial Tubule Formation (TUBIPS) Antagonist Assay (AID 2284313)", "summary_of_the_method": "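Cells grown 3 days with 10 ng/ml VEGF, then exposed to compounds in VEGF medium for another 3 days. After fixation, nuclear stain and CD31 immunofluorescence imaging gave mean total tubule length against 0.1% DMSO; suramin (100 uM) inhibition control.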"}, "[4]": {"test": "VALA_MIGHUV2_CellCount: Viability Assessment in the VALA Sciences human Umbilical Vein Endothelial Cell Migration (MIGHUV) Assay, Area of Scratch Wound after Recovery (AID 2284314)", "summary_of_the_method": "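Scratch-wounded HUVEC monolayers received test chemical within 30 min, 6-point concentration response in triplicate, 0.1 % DMSO vehicle. After 24 h wound recovery, fixed cells were Hoechst-stained and nuclei imaged; loss of signal versus DMSO indicates reduced viability.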"}, "[5]": {"test": "VALA_MIGHUV2_Bcatenin: VALA Sciences human Umbilical Vein Endothelial Cell Migration (MIGHUV) Assay, Nuclear Translocation of beta-Catenin after Recovery (AID 2284315)", "summary_of_the_method": "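HUVEC (4000 cells/well) scratch-wounded, dosed within 30 min over 6 concentrations in triplicate, recovered 24 h. After fixation, Hoechst and anti-beta-catenin immunofluorescence imaged for nuclear CTNB. Gain of signal versus 0.1% DMSO.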"}, "[6]": {"test": "VALA_MIGHUV2_WoundArea: VALA Sciences human Umbilical Vein Endothelial Cell Migration (MIGHUV) Assay, Area of Scratch Wound after Recovery (AID 2284316)", "summary_of_the_method": "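HUVEC seeded at 9000 cells/well, scratched after 24 h; test chemical added within 30 min, 6-point concentration response in triplicate (0.1% DMSO vehicle). After 24 h wound recovery, cells fixed and Hoechst-stained nuclei in wound area imaged; Cytochalasin D reference control.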"}, "[7]": {"test": "TAMU_PeakParms_SingleDonor1434_Asystole: Texas A&M University (TAMU) 1.5-hr Human Induced Pluripotent Stem Cell (iPSC)-derived Cardiomyocytes Calcium (Ca+2) Flux Assay for Cardiotoxicity: Asystole (quiescence of beating) (AID 2284328)", "summary_of_the_method": "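Human iPSC-derived cardiomyocytes (donor 1434) were exposed to 0.2, 1, 10 and 100 uM compound in 0.5% DMSO for 90 min at 37C. Ca2+-dye fluorescence gave average peak frequency; POD is EC95, a 95% beat-rate drop versus DMSO.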"}, "[8]": {"test": "VALA_TUBIPS_Antagonist_CellCount: Viability Assessment in the VALA Sciences human iPS-derived Endothelial Tubule Formation (TUBIPS) Antagonism Assay (AID 2284335)"}, "[9]": {"test": "VALA_MIGHUV1_ScratchOnly_WoundArea: VALA Sciences human Umbilical Vein Endothelial Cell Migration (MIGHUV) Assay, Area of Scratch Wound Inhibited Recovery (AID 2284336)", "summary_of_the_method": "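HUVEC monolayers (9000 cells/well) were scratched after 24 h, dosed within 30 min (six concentrations, triplicate, 0.1% DMSO), allowed 24 h recovery, then fixed. Hoechst-stained nuclei in the wound imaged; cytochalasin D as reference.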"}, "[10]": {"test": "VALA_TUBHUV_Agonist_TubuleLength: VALA Sciences human Umbilical Vein Endothelial Tubule Formation (TUBHUV) Agonism Assay (AID 2284337)", "summary_of_the_method": "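HUVEC co-cultured with fibroblasts (1:3) 3 days in 10 ng/ml VEGF, then 3 days with compound plus VEGF; 0.1 % DMSO neutral control. Fixed, nuclear and CD31 stained; tubule length by fluorescence imaging.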"}, "[11]": {"test": "CCTE_Deisenroth_5AR_NBTE_donor: CCTE's 5alpha-reductase NanoBRET Target Engagement Assay […], Deisenroth Lab (AID 2284319; active means hit-call score of the fitted dose curve at least 0.9, where 1 is the maximum; inactive means score below 0.9)", "conditions": "actives raise or lower the signal", "summary_of_the_method": "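HEK293T cells were reverse transfected with an SRD5A2-NanoLuc vector for 20 h, exposed to test chemical (8 points, 10 nM - 29.9 uM) for 3 h, then testosterone tracer for 2 h more. Donor luminescence (460 nm) was read; bidirectional fit versus DMSO.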"}, "[12]": {"test": "CCTE_Deisenroth_5AR_NBTE_acceptor: CCTE's 5alpha-reductase NanoBRET Target Engagement Assay - Autofluorescence Screen, Deisenroth Lab (AID 2284321; active means hit-call score of the fitted dose curve at least 0.9, where 1 is the maximum; inactive means score below 0.9)", "conditions": "actives raise or lower the signal", "summary_of_the_method": "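HEK293T cell-based NanoBRET assay read 5 h after dosing; this acceptor channel serves as an autofluorescence artifact screen. Chemicals at nominal 100 uM were scanned in three independent runs (n=3), excitation 460 nm. Fitting was bidirectional versus DMSO baseline.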"}, "SRD5A2 (gene 6716)": {"system": "SRD5A2 (gene 6716)", "test": "CCTE_Deisenroth_5AR_NBTE_ratio: CCTE's 5alpha-reductase NanoBRET Target Engagement Assay - Ratio, Deisenroth Lab (AID 2284322; active means hit-call score of the fitted dose curve at least 0.9, where 1 is the maximum; inactive means score below 0.9)", "conditions": "actives raise or lower the signal", "summary_of_the_method": "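HEK293T transiently expressing SRD5A2-NanoLuc; cells exposed to chemical (8-point, 10 nM - 29.9 uM) for 5 h total, testosterone tracer added for final 2 h. NanoBRET acceptor/donor ratio (650/460 nm), bidirectional fit vs DMSO.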"}, "[13]": {"test": "CCTE_Mundy_HCI_iCellGluta_NOG_NeuriteLength: CCTE's Neurite Outgrowth Assay in iCellGluta cells for Neurite Length, Mundy Lab (AID 2284318)", "summary_of_the_method": "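Automated high-content imaging of betaIII-tubulin (Alexa Fluor-488) and Hoechst-stained cells gave neurite length, normalized to the DMSO baseline.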"}, "IYD (gene 389434)": {"system": "IYD (gene 389434)", "test": "CCTE_GLTED_hIYD: CCTE's human Iodotyrosine Deiodinase (xIYD) Inhibition Assay, Great Lakes Toxicology and Ecology Division (GLTED) Lab (AID 2284317);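 further: cell-free human IYD enzyme made in baculovirus insect cells; iodide freed from monoiodotyrosine measured by cerium arsenite color change at 420 nm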", "summary_of_the_method": "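Absorbance change at 420 nm from the iodide-catalysed cerium-arsenic reaction reports free iodide released by human IYD from monoiodotyrosine. Enzyme, substrate and chemical are incubated 3 h; loss of signal is fitted relative to DMSO baseline.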"}, "[14]": {"test": "IUF_NPC2-5_cytotoxicity_120hr: Cytotoxicity Assessment at 120 hours in the Leibniz Research Institute for Environmental Medicine (IUF) Neural Progenitor Cell Migration and Differentiation Assay (NPC2-5) (AID 2284307)", "summary_of_the_method": "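Human fetal neural progenitor spheres (0.3 mm, GW 16-19 cortex) were plated on poly-D-lysine/laminin in N2 differentiation medium and exposed for 120 h, with half-medium refresh at day 3. LDH release into supernatant was read by resorufin fluorescence.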"}, "[15]": {"test": "IUF_NPC2-5_cell_number_120hr: Cell Number Assessment at 120 hours in the Leibniz Research Institute for Environmental Medicine (IUF) Neural Progenitor Cell Migration and Differentiation Assay (NPC2-5) (AID 2284308; active means hit-call score of the fitted dose curve at least 0.9, where 1 is the maximum; inactive means score below 0.9)", "summary_of_the_method": "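Primary human fetal neural progenitor spheres (GW 16-19, 0.3 mm) plated on poly-D-lysine/laminin in N2 differentiation medium, exposed from day 0 for 120 h with half-medium refresh at day 3; Hoechst-positive nuclei counted in migration area versus DMSO control.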"}, "[16]": {"test": "IUF_NPC2-5_viability_120hr: Viability Assessment at 120 hours in the Leibniz Research Institute for Environmental Medicine (IUF) Neural Progenitor Cell Migration and Differentiation Assay (NPC2-5) (AID 2284312; active means hit-call score of the fitted dose curve at least 0.9, where 1 is the maximum; inactive means score below 0.9)", "summary_of_the_method": "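Human fetal (GW 16-19) neural progenitor spheres of 0.3 mm were plated on poly-D-lysine/laminin in N2 differentiation medium and exposed from day 0 for 120 h, with half-medium refresh at day 3. Viability was read as alamar blue resazurin-to-resorufin fluorescence against DMSO.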"}, "[17]": {"test": "IUF_NPC1_cytotoxicity_72hr: Cytotoxicity Assessment at 72 hours in the Leibniz Research Institute for Environmental Medicine (IUF) Neural Progenitor Cell Proliferation Assay (NPC1) (AID 2284332)", "summary_of_the_method": "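Spheres of primary human neural progenitors are plated one per well on day 0 in growth-factor medium and dosed at once. After three days at 37C, supernatant LDH is measured fluorimetrically via resazurin reduction.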"}}, "note": "Inconclusive results are not listed. Active and inactive are the calls of the source. How the source made its calls, unless noted: active means hit-call score of the fitted dose curve at least 0.9, where 1 is the maximum; inconclusive means response in the unintended direction; inactive means score below 0.9.", "data": [{"smiles": "CC(C)(C)c1cc(O)ccc1O", "values": [{"measurement": "AC50", "setting": "[1]", "value": "11 µM (active)"}, {"measurement": "outcome", "setting": "[2]", "value": "inactive"}, {"measurement": "outcome", "setting": "[3]", "value": "inactive"}, {"measurement": "AC50", "setting": "[4]", "value": "74.3 µM (active)"}, {"measurement": "AC50", "setting": "[5]", "value": "82.8 µM (active)"}, {"measurement": "AC50", "setting": "[6]", "value": "73 µM (active)"}, {"measurement": "outcome", "setting": "[7]", "value": "inactive"}, {"measurement": "outcome", "setting": "[8]", "value": "inactive"}, {"measurement": "outcome", "setting": "[9]", "value": "inactive"}, {"measurement": "AC50", "setting": "[10]", "value": "56 µM (active)"}]}, {"smiles": "O=C(OC1CCCCC1)c1ccccc1C(=O)OC1CCCCC1", "values": [{"measurement": "outcome", "setting": "[11]", "value": "inactive"}, {"measurement": "outcome", "setting": "[12]", "value": "inactive"}, {"measurement": "outcome", "setting": "SRD5A2 (gene 6716)", "value": "inactive"}]}, {"smiles": "C=C(C)C(=O)[O][Sn]([CH2]CCC)([CH2]CCC)[CH2]CCC", "values": [{"measurement": "AC50", "setting": "[13]", "value": "0.241 µM (active)"}, {"measurement": "AC50", "setting": "[11]", "value": "5.38 µM (active)"}, {"measurement": "AC50", "setting": "[12]", "value": "5.27 µM (active)"}, {"measurement": "AC50", "setting": "SRD5A2 (gene 6716)", "value": "4.42 µM (active)"}]}, {"smiles": "ClCC(Cl)CCl", "values": [{"measurement": "outcome", "setting": "[4]", "value": "inactive"}, {"measurement": "outcome", "setting": "[6]", "value": "inactive"}, {"measurement": "outcome", "setting": "[8]", "value": "inactive"}, {"measurement": "outcome", "setting": "[9]", "value": "inactive"}, {"measurement": "outcome", "setting": "[10]", "value": "inactive"}]}, {"smiles": "CC(C)(C)CC(C)(C)c1ccc(O)cc1", "values": [{"measurement": "AC50", "setting": "IYD (gene 389434)", "value": "66.8 µM (active)"}]}, {"smiles": "O=[N+]([O-])c1ccc(O)c([N+](=O)[O-])c1", "values": [{"measurement": "outcome", "setting": "[11]", "value": "inactive"}, {"measurement": "outcome", "setting": "[12]", "value": "inactive"}, {"measurement": "AC50", "setting": "SRD5A2 (gene 6716)", "value": "64.9 µM (active)"}]}, {"smiles": "C[C@@H]1C[C@@H]([C@H](O)CC2CC(=O)NC(=O)C2)C(=O)[C@@H](C)C1", "values": [{"measurement": "outcome", "setting": "[11]", "value": "inactive"}, {"measurement": "outcome", "setting": "[12]", "value": "inactive"}, {"measurement": "AC50", "setting": "SRD5A2 (gene 6716)", "value": "0.0871 µM (active)"}]}, {"smiles": "ClC(Cl)=C(Cl)C(Cl)=C(Cl)Cl", "values": [{"measurement": "outcome", "setting": "[7]", "value": "inactive"}]}, {"smiles": "C=CC#N", "values": [{"measurement": "outcome", "setting": "IYD (gene 389434)", "value": "inactive"}]}, {"smiles": "CCOP(=S)(OCC)Oc1nc(Cl)c(Cl)cc1Cl", "values": [{"measurement": "outcome", "setting": "[14]", "value": "inactive"}, {"measurement": "outcome", "setting": "[15]", "value": "inactive"}, {"measurement": "outcome", "setting": "[16]", "value": "inactive"}, {"measurement": "outcome", "setting": "[11]", "value": "inactive"}, {"measurement": "outcome", "setting": "[12]", "value": "inactive"}, {"measurement": "outcome", "setting": "SRD5A2 (gene 6716)", "value": "inactive"}, {"measurement": "outcome", "setting": "[7]", "value": "inactive"}, {"measurement": "outcome", "setting": "[17]", "value": "inactive"}]}, {"smiles": "N#CN=C(N)N", "values": [{"measurement": "outcome", "setting": "[11]", "value": "inactive"}, {"measurement": "outcome", "setting": "[12]", "value": "inactive"}, {"measurement": "outcome", "setting": "SRD5A2 (gene 6716)", "value": "inactive"}]}, {"smiles": "C=CC(=O)OCCCCCC(C)C", "values": [{"measurement": "outcome", "setting": "IYD (gene 389434)", "value": "inactive"}]}, {"smiles": "CCN1CCC2(CC1)COc1cc3c(cc12)N(C(=O)c1ccc(-c2ccc(-c4nnc(C)o4)cc2C)cc1)CC3", "values": [{"measurement": "AC50", "setting": "[11]", "value": "2.7 µM (active)"}, {"measurement": "AC50", "setting": "[12]", "value": "2.17 µM (active)"}, {"measurement": "AC50", "setting": "SRD5A2 (gene 6716)", "value": "5.8 µM (active)"}]}]}
